High-throughput results from PubChem BioAssay.
TWEAK Fn14 block: blocks TWEAK-Fn14 interaction in a reporter cell assay. AID 1159606. inhibition, % at 10 µM. TWEAK-stimulated Fn14 reporter cells, luciferase luminescence, 8 h. 360,000 tested, 2% active; in the data active = inhibition above about 50%
EWS-Fli inh: blocks EWS/Fli oncoprotein-driven transcription. inhibition, % at 12.6 µM. 350,000 tested, 0.67% active. A673 NR0B1-luciferase reporter, viability-normalised;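 active = mean inhibition of at least 50% after viability correction, with every replicate also passing that limit; inconclusive = mean reaches 50% but only one of two replicates passes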;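 note: firefly luciferase signal divided by Alamar Blue viability fluorescence both relative to DMSO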
PAX8 inh HTS: lowers PAX8-driven luciferase in RMG-I cells | RMG-I TPO-luciferase reporter, SteadyGlo, 24 h | inhibition, % at 12.6 µM | 360,000 tested, 1.2% active;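 active = mean replicate inhibition at least 60% with every replicate also reaching 60%; inconclusive = only one of the two criteria is met; inactive = mean below 60% and not all replicates reaching 60%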;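 note: luciferase light reporting Pax8 driven TPO promoter activity; plate controls were median of neutral control wells for no effect and mitoxantrone controls for full effect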
LMP1 NFkB inh: inhibitors of Epstein-Barr LMP1-induced NF-kappaB reporter | LMP1-induced NF-kappaB luciferase reporter cells, luminescence | inhibition, % at 12.5 µM | 350,000 tested, 0.69% active | AID 504558; in the data active = inhibition above about 41%; inconclusive = no clear call, values can overlap the other calls;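 note: 0% = neutral control wells and 100% = reference inhibitor control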
LGR2 antag: blocks bursicon-induced cAMP signaling via Drosophila LGR2; inhibition, % at 9.99 µM; HEK293 LGR2, CRE-luciferase, bursicon-stimulated, 4 h; AID 720647; 380,000 tested, 0.35% active;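 active = drop in luminescence signal, shown as inhibition above about 50% in the replicate tests, limit read from the data, passing the limit was not always enough; inconclusive = probably only some replicates passing the limit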;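 note: agonist challenge used bursicon conditioned medium at about half maximal strength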
TROY NFkB inh: blocks TROY-dependent signaling in reporter cells; AID 1347056; Q293 LMP1-TROYcd NF-kB luciferase reporter, 4 h; inhibition, % at 10 µM; 360,000 tested, 0.98% active;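 active = compounds whose plate-normalised and pattern-corrected inhibition of the luciferase reporter signal at the single screening dose is 50% or more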
Numbers without * were called inactive; ? = inconclusive; . = no result given; ! = a repeat was not active. Sampled rows, rich in hits. Any-hit rate of the full collection: about 3.2%.

SMILES	TWEAK Fn14 block	EWS-Fli inh	PAX8 inh HTS	LMP1 NFkB inh	LGR2 antag	TROY NFkB inh
CCc1nnc(NC(=O)c2ccc(S(=O)(=O)N3CCc4ccccc4C3)cc2)s1	4.2	-15.7	-2.4	2.3	-6.9	5.2
CCc1ccc(-c2nc(CSCC(=O)N3CCN(c4ncccn4)CC3)c(C)o2)cc1	51.5*	81.5*	19.5	8.0	4.4	79.1*
CC(=O)c1c(C)[nH]c(C(=O)Nc2nc(-c3ccc(-c4ccccc4)cc3)cs2)c1C	97.6*	2.1	-34.3	23.3	91.0*	19.4
CCCCN(c1ccccc1)c1ncnc(N)c1[N+](=O)[O-]	82.9*	-10.3	.	46.5*	17.5	36.4
Cc1c(C(=O)OCCOc2ccccc2)[nH]c2c1C(=O)CCC2	82.0*	.	.	6.4	.	66.1*
CC1(C)CC1C(=O)Nc1ccc([N+](=O)[O-])cc1Br (stereo not drawn)	4.5	.	.	-3.7	-4.8	-16.0
Cc1csc(NC(=O)c2cn3ccccc3n2)n1	90.7*	72.8*	78.4*	67.6*	88.9*	61.5*
Cc1ccc2cc3c(N)c(C(=O)N4CCOCC4)sc3nc2c1	-2.2	.	.	-5.6	.	-13.1
Cn1nnnc1Sc1ncnc2scc(-c3ccccc3Cl)c12	51.5*	16.9	91.4*	14.3	22.1	37.7
Cc1cc(C(=O)COC(=O)c2ccc(O)cc2O)c(C)n1-c1ccc(OC(F)F)cc1	14.6	11.9	32.1	17.1	2.0	3.5
C[C@@H]1CN([C@@H](C)CO)C(=O)c2cc(C#CCN(C)C)cnc2O[C@H]1CN(C)Cc1ccc(-c2ccccc2)cc1	.	72.9*!	.	.	-8.9	.
Cc1ccc(NC(=O)c2nc(S(=O)(=O)Cc3ccccc3)ncc2Cl)cc1	67.1*	60.7*	?	24.2	4.5	79.7*
C[C@@H]1CN([C@H](C)CO)S(=O)(=O)c2ccc(C#Cc3ccc(F)cc3)cc2O[C@H]1CN(C)C(=O)NC1CCCC1	.	28.9	.	.	34.1	.
CCn1c(SC(C)C(=O)OC)nnc1-c1c[nH]c2ccccc12 (stereo not drawn)	-0.6	4.9	4.4	75.1*	3.0	-2.1
COc1ccc(S(=O)(=O)Nc2ccc3c(c2)CC(=O)N([C@@H](C)CO)C[C@@H](C)[C@@H](CN(C)Cc2ccc(C(F)(F)F)cc2)O3)cc1	.	8.6	18.7	.	15.0	.
CCCNC(=O)C[C@@H]1C[C@@H]2c3cc(NC(=O)c4ccc5c(c4)OCO5)ccc3O[C@@H]2[C@H](CO)O1	.	-8.6	-6.8	.	-4.7	.
O=C(Cc1ccccc1)Nc1nc2ccccc2[nH]1	38.8	-39.0	.	-4.7	-33.4	64.0*
CN1[C@@H]2Cn3c(ccc(-c4ccc(F)cc4)c3=O)[C@H]1[C@@H](C(=O)Nc1nccs1)[C@@H]2CO	.	2.5	-0.6	.	-7.4	.
O=C(Nc1scc(-c2ccccc2)c1C(=O)O)c1ccccc1F	3.8	-39.3	-14.9	0.3	.	-58.4
COc1ccc(NC(=O)/C(C#N)=C\c2cc(C)n(-c3ccc4c(c3)OCO4)c2C)cc1	51.4*	20.1	13.0	7.1	8.7	20.9
COc1cc(NCc2ccccc2O)c2ncccc2c1	15.2	-4.8	5.5	-12.6	-10.1	6.1
C[C@@H]1CCCCO[C@@H](CN(C)C(=O)Nc2ccc(F)cc2)[C@H](C)CN([C@H](C)CO)C(=O)c2cc(NC(=O)C3CCCCC3)ccc2O1	.	3.6	6.1	.	11.5	.
Cc1ccc(N2C(=O)/C(=C/c3cccnc3)SC2=S)cc1	-2.1	19.7	4.5	-12.0	21.2	-54.2
COc1cccc(NC(=O)C[C@@H]2CC[C@@H]3[C@@H](COc4ccc(NC(=O)c5ccccc5F)cc4C(=O)N3C)O2)c1	.	16.8	-9.9	.	27.2	.
Cc1ccc(S(=O)(=O)Nc2cccc3c2O[C@H](CN(C)Cc2ccc(C(=O)O)cc2)[C@H](C)CN([C@H](C)CO)C3=O)cc1	.	-5.9	.	.	-17.6	.
SMILES	TWEAK Fn14 block	EWS-Fli inh	PAX8 inh HTS	LMP1 NFkB inh	LGR2 antag	TROY NFkB inh
CCOC(=O)c1cnc(SC)nc1Oc1cccc(NS(=O)(=O)c2ccc(F)cc2)c1	26.9	.	-14.7	-4.1	.	-7.2
CNC(=O)C[C@H]1CC[C@@H]2[C@H](COc3ccc(NC(=O)Nc4ccc(C)cc4)cc3C(=O)N2C)O1	.	-35.0	-7.3	.	-11.9	.
Cc1ccc(C(C)C)c(OCc2ccc(C(=O)N/N=C/c3ccc(O)c(O)c3)cc2)c1	62.0*	.	-2.1	-40.1	-70.2	-12.5
C[C@@H]1CN([C@@H](C)CO)C(=O)Cc2cc(NC(=O)Nc3ccc(F)cc3)ccc2O[C@@H]1CN(C)C(=O)Nc1ccc(F)cc1	.	-7.4	.	.	-17.4	.
COCCNC(=O)C1CCC(CNS(=O)(=O)c2ccccc2)CC1 (stereo not drawn)	3.7	10.3	20.7	55.6*	1.3	-4.8
O=C(Nc1ccc([N+](=O)[O-])cc1Cl)c1cc(Cl)ccc1O	100.2*	8.5	-214.8	79.9*	-107.2	61.5*
COc1cccc(/C=C/C(=O)OCC(=O)c2c[nH]c3ccccc23)c1OC	55.5*	4.0	8.1	-1.3	.	34.0
CCCC#Cc1ccc([C@@H]2[C@H](C#N)N(S(=O)(=O)c3cccc(F)c3)[C@H]2CO)cc1	.	20.3	83.1*	.	-12.2	.
COc1ccccc1N1CCN(C(=O)c2cc3ccccc3[nH]2)CC1	3.9	13.2	4.1	33.7	10.7	12.9
CC1CCCCN1S(=O)(=O)c1ccc(C(=O)Nc2ccccc2-c2nc3ccccc3[nH]2)cc1 (stereo not drawn)	53.0*	9.0	32.2	-4.1	9.6	25.6
Cc1ccccc1NC1=C/C(=N\S(=O)(=O)c2cccs2)c2ccccc2C1=O	101.6*	.	109.7*	91.3*	.	66.5*
CCOC(=O)CN(C(=O)CSc1nnc(-c2ccncc2)n1CCCN(C)C)c1ccccc1	-0.3	.	9.4	-14.3	.	-10.8
CC(=O)Nc1ccc(CN2C(=O)C(Cc3ccccc3)ON=C2c2cccc(F)c2)cc1 (stereo not drawn)	-22.2	6.2	-0.3	.	-19.2	83.2*
CCSc1ccc(-c2cc(NC=O)c3ncc(-c4cccc(C(=O)NCCN(C)C)c4)n3c2)cc1	-180.8	?	99.3*	.	-16.8	-12.2
Cn1c(=O)c2[nH]c(CCCCCCCCc3nc4ccccc4[nH]3)nc2n(C)c1=O	70.5*	-4.3	8.9	20.9	21.5	40.9
Cc1cc(NC(=O)C2CC(=O)N(c3cccc(C)c3C)C2)no1 (stereo not drawn)	1.8	0.4	1.5	-3.6	-12.8	-20.5
O=C1/C(=C\c2ccccn2)SC(=S)N1c1ccc(S(=O)(=O)Nc2nccs2)cc1	-8.4	3.2	-10.5	1.1	9.8	-2.2
CC(C)NC(=O)Nc1ccc2c(c1)C(=O)N([C@@H](C)CO)C[C@@H](C)[C@H](CN(C)C(=O)Nc1ccc(C(F)(F)F)cc1)O2	.	-5.3	7.5	.	-1.3	.
